LT uptake inh: qHTS Assay for Anthrax Lethal Toxin Internalization. Cells, anthrax lethal toxin internalization, FRET ratio (460/530). Potency, µM (top dose mostly 40 µM), hits mostly inhibitors. 70,000 compounds, 0.67% hits. AID 912, 2007; note: nearly all actives have a fitted effect of over 50% in size
AmpC inh det: Promiscuous and Specific Inhibitors of AmpC Beta-Lactamase (assay with detergent); Potency, µM (top dose mostly 28.7 µM); P00811; 71,000 compounds, 0.09% hits; purified AmpC, nitrocefin hydrolysis with detergent; active = well fitted curve in the direction sought with a large enough effect; inconclusive = small, poorly fitted or top-dose-only effect
Target sequence (P00811 whole entry, looked up): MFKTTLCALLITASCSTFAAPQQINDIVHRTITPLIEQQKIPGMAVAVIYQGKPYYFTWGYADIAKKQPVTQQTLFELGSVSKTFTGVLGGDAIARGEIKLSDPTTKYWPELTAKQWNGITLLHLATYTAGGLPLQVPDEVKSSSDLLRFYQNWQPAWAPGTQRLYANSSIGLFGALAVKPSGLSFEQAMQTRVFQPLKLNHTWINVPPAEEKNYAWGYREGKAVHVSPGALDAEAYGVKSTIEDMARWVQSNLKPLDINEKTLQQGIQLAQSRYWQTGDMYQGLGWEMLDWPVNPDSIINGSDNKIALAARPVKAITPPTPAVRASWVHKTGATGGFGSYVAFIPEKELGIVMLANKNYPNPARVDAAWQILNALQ
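E. coli AmpC (5.3 nM) in 20 mM phosphate pH 7.0 with 0.01% Triton X-100, preincubated 15 min RT with compound; nitrocefin (2 uL of 800 uM stock) hydrolysis followed by 480 nm absorbance every 20 s over 4 min.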
AmpC nodet inh: Promiscuous and Specific Inhibitors of AmpC Beta-Lactamase (assay without detergent). P00811. AmpC nitrocefin hydrolysis, absorbance 480 nm, no detergent. Potency, µM (highest dose often 28.7 µM). 71,000 compounds, 1.8% hits. AID 585, 2007
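Enzyme, pH 7.0 phosphate. Compound titrations were pre-incubated with AmpC for 15 min at room temperature before nitrocefin (stock 800 uM) addition; product formation was recorded at 480 nm every 20 s for 4 min.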
SmPrx2 inh: Schistosoma Mansoni Peroxiredoxins (Prx2); Schistosoma mansoni peroxiredoxin 2 (Prx2); S. mansoni Prx2 activity coupled to TGR/GSH (TGR is thioredoxin glutathione reductase), NADPH fluorescence loss, qHTS; Potency, µM; 65,000 compounds, 0.07% hits
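Purified S. mansoni TGR and Prx2 in pH 7.4 phosphate buffer with EDTA and Tween-20 were preincubated with compounds for 15 min. Further NADPH/GSH was added, then a 2.5 mM H2O2 aliquot initiated turnover, followed kinetically by NADPH fluorescence.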
Hits are given with their value; n = inactive; u = inconclusive; x = no result given; [ ] = remark or other dose. Most compounds without a hit are left out; they make up all but 2.4% or so of the library. Unless noted, calls come from the whole dose curve.

SMILES	LT uptake inh	AmpC inh det	AmpC nodet inh	SmPrx2 inh
Cc1ccc(S(=O)(=O)CC(=O)Nc2ccc(S(=O)(=O)Nc3onc(C)c3C)cc2)cc1	n	n	n	n
O=C(CCN1C(=O)C2C3C=CC(C3)C2C1=O)NCCc1ccccc1 (configuration not stated)	n	n	n	n
CCc1ccccc1S(=O)(=O)Cc1ccc(C(=O)NC(C)C)o1	n	n	n	n
CCOC(=O)C1CCN(c2c(N3CCN(c4ccccc4OC)CC3)c(=O)c2=O)CC1	n	n	n	n
CC(=O)Oc1ccc(/C=C\C(=O)C[C@@H]2O[C@@H](Oc3cc(OC(C)=O)c4c(c3)O[C@@H](c3ccc(OC(C)=O)cc3)CC4=O)[C@H](OC(C)=O)[C@H](OC(C)=O)[C@@H]2OC(C)=O)cc1	u	n	n	n
COC(=O)[C@@]1(Cc2ccc(OC)cc2)[C@H]2c3cc(C(=O)N4CCCC4)n(CCc4c[nH]c5cc(F)ccc45)c3C[C@H]2CN1C(=O)c1ccccc1	u	n	n	n
O=c1ccc2cc(O[C@@H]3O[C@@H](CO)[C@@H](O)[C@@H](O)[C@H]3O)c(O)cc2o1	u	n	n	n
Cn1c(Cn2c(=O)sc3ccccc32)nnc1SCC(=O)N1CCCc2ccccc21	n	n	4µM[single pt active]	n
COc1ccccc1S(=O)(=O)Cc1ccc(C(=O)NCc2cccnc2)o1	n	n	3.98µM[single pt active]	n
CS(=O)(=O)N1CCC[C@@]2(CCN(C(=O)Nc3ccccc3)C2)C1	n	n	n	n
Cc1ccc2c(c1)-c1c(cnn1CC(=O)Nc1ccccc1N1CCN(C)CC1)CO2	5µM	n	n	n
CC1CCN(S(=O)(=O)c2ccc3c(c2)oc(=O)n3CC(=O)N2c3ccccc3CC2C)CC1 (configuration not stated)	u	n	n	n
O=C(NCCN1C(=O)C2C3C=CC(C3)C2C1=O)Nc1cccnc1 (configuration not stated)	u	n	3.98µM[single pt active]	n
Cc1nnc(NC(=O)NC(C)N2C(=O)C3C4C=CC(C4)C3C2=O)s1 (configuration not stated)	n	n	n	n
O=C(O)[C@H]1CN[C@H](C(=O)O)C1	n	n	n	n
CC(C)CN(CC#N)CC(C)C	n[8 µM]	n[5.75 µM]	n[5.75 µM]	n
CC(Oc1ccc(Cl)cc1Cl)C(=O)Nc1ccncc1 (configuration not stated)	7.94µM	n	n	n
O=C(CN1CCCCC1)Nc1ccc(S(=O)(=O)N2CCCCCC2)cc1	n	n	n	n
CCOc1ccc(N(CC(=O)N2CCc3ccccc32)S(=O)(=O)c2c(C)noc2C)cc1	u	n	3.2µM[single pt active]	n
CCCCC(CC)COCCCN (configuration not stated)	n	n	n	x
CCCSCCCNC(=O)CC1Oc2ccccc2NC1=O (configuration not stated)	n	n	4µM[single pt active]	n
Cc1c(NC(=O)C(C)N2C(=O)C3C4C=CC(C4)C3C2=O)c(=O)n(-c2ccccc2)n1C (configuration not stated)	n	n	n	n
O=S(=O)(NCc1ccccn1)c1cccc2cccnc12	n	n	n	n
O=C(Nc1ccc(-c2noc(CCc3ccccc3)n2)cc1)c1cccnc1	10µM	n	n	n
CCNc1ncc2nc(-c3ccc(Cl)cc3)c(=O)n(-c3ccc(OC)cc3)c2n1	u	n	n	n
SMILES	LT uptake inh	AmpC inh det	AmpC nodet inh	SmPrx2 inh
N#Cc1cccc(-c2nc(NCCN3CCOCC3)c3ccccc3n2)c1	u	n	n	n
Cc1c(C(=O)NCc2ccc3c(c2)OCO3)oc2ccc(S(=O)(=O)N3CCC(C)CC3)cc12	n	n	n	n
O=C(NCCN1CCN(C(=O)Nc2ccccc2)CC1)Nc1ccccc1	n	n	3.98µM[single pt active]	n
Cc1cccc(-c2nc(CS(=O)CC(=O)N3CCN(C)CC3)c(C)o2)c1 (configuration not stated)	n	n	4µM[single pt active]	n
COc1ccc(NC(=O)c2ccc(-c3ccc(-c4noc(C)n4)cc3C)cc2)cc1OCCN(C)C	16µM	n	n	n
CCOC(=O)C1CCCN(c2c(NCCCN3CCCC(C)C3)c(=O)c2=O)C1 (configuration not stated)	n	n	3.98µM[single pt active]	n
CC(=O)N[C@@H](c1ccccc1)[C@]1(C)C[C@H]1[C@@H](C)C(=O)Nc1ccc2ccccc2c1	n	n	n	n
Cc1nc2cnc(N3CCN(C)CC3)nc2n(-c2ccccc2)c1=O	n	n	n	n
COC(=O)CSCc1nc2ccccc2[nH]c1=O	n	n	3.98µM[single pt active]	n
O=C(c1ccc(COc2ccc(Cl)cc2)o1)N1CCN(Cc2ccc3c(c2)OCO3)CC1	n	n	n	x
CC(C)(C)c1c2c(c(C(C)(C)C)c3c1OCN(Cc1ccccc1)C3)OCN(Cc1ccccc1)C2	n[8 µM]	n[5.75 µM]	n[5.75 µM]	n
COc1cccc(-c2nc(NCc3ccccc3)c3ccccc3n2)c1	n	n	n	n
COc1ccc2cc3cc(C(=O)NCCc4ccc(OC)c(OC)c4)oc3nc2c1	12.6µM	n	n	n
Cc1c(NC(=O)NCCN2C(=O)C3C4C=CC(C4)C3C2=O)c(=O)n(-c2ccccc2)n1C (configuration not stated)	n	n	4µM[single pt active]	n
Cc1nccc2c1[nH]c1ccccc12	u	n	n	n
COC(=O)N1CCC2(CCN(C(=O)NC(C)C)CC2)CC1	n	n	n	n
CCOCCCNC(=O)Cn1ncc2c(=O)oc3ccccc3c21	n	n	4µM[single pt active]	n
CC(C)[C@@H](C(=O)O)N1C(=O)c2ccccc2C1=O	n[8 µM]	n[5.75 µM]	n[5.75 µM]	n
CC(C)NS(=O)(=O)c1ccc2c(c1)oc(=O)n2C	n	n	n	n
CC(C)OCCCNC(=O)Cn1ncc2c(=O)oc3ccccc3c21	n	n	n	n
C[C@@H]1O[C@H](O[C@H]2C[C@@H](O)[C@]3(CO)[C@H]4[C@H](O)C[C@]5(C)[C@@H](C6=CC(=O)OC6)CC[C@@]5(O)[C@H]4CC[C@]3(O)C2)[C@@H](O)[C@H](O)[C@H]1O	u	n	n	n
C[C@]12CC[C@H]3c4ccc(O)cc4CC[C@@H]3[C@H]1CC[C@@H]2OC(=O)CCc1ccccc1	n[8 µM]	n[5.75 µM]	n[5.75 µM]	n
N#Cc1c(NC(=O)COC(=O)C2CC3C=CC2C3)oc(-c2ccccc2)c1-c1ccccc1 (configuration not stated)	u	n	10µM	n
COc1ccc2c(c1)[C@]13CCCC[C@@H]1[C@H](C2)NCC3	n	n	n	n
N#CCCn1c(=O)c(-c2cc(F)cc(F)c2)nc2cnc(N3CCOCC3)nc21	u	n	n	n
SMILES	LT uptake inh	AmpC inh det	AmpC nodet inh	SmPrx2 inh
COc1ccc(-c2oc3ccc(C)cc3c(=O)c2O)cc1OC	u	n	n	n
CC1CCN(C(=O)CSc2nnc(Cn3c(=O)sc4ccccc43)n2C)CC1	n	n	u	n
Cn1c(Cn2c(=O)sc3ccccc32)nnc1SCc1ccccn1	n	n	n	n
O=C1C2C3C=CC(C3)C2C(=O)N1CCCCN1C(=O)C2C3C=CC(C3)C2C1=O (configuration not stated)	n	n	n	n
O=C(NCCC1=CCCCC1)c1ccc2c(=O)n3c(nc2c1)CCCCC3	13µM	n	n	n
Cc1cc(NC(=O)c2cc(-c3cccs3)nc3ccccc23)no1	u	n	4µM[single pt active]	n
CCCOc1ccc(Cc2nn3c(=O)/c(=C/c4ccco4)sc3nc2=O)cc1	n	n	10µM[single pt active]	n
COc1cccc(NC(=O)CN2C(=O)COc3ccc(Cl)cc32)c1	16µM	n	n	n
C=C(C)CSc1nc(N)c(C#N)c(-c2ccc(C)cc2)c1C#N	u	n	6.3µM	n
Cc1cc(C)cc(N(CC(=O)N2CCc3ccccc32)S(=O)(=O)c2c(C)noc2C)c1	2µM	n	4µM[single pt active]	n
